# Assay results published in article PMC7826789 (International Journal of Molecular Sciences, 2021).
# Experiments:
# Conditions in all cases: Compound Concentration (nM):1000
# ROCK2 = test system: ROCK2
# ROS1 = test system: ROS1
# [1] = test system: RPS6KA4(Kin.Dom.1-N-terminal)
# [2] = test system: RPS6KA4(Kin.Dom.2-C-terminal)
# [3] = test system: RPS6KA5(Kin.Dom.1-N-terminal)
# [4] = test system: RPS6KA5(Kin.Dom.2-C-terminal)
# [5] = test system: T1, RSK1(Kin.Dom.1-N-terminal)
# T1 construct: gene RPS6KA1
# [6] = test system: T2, RSK1(Kin.Dom.2-C-terminal)
# T2 construct: gene RPS6KA1
# [7] = test system: T3, RSK2(Kin.Dom.1-N-terminal)
# T3 construct: gene RPS6KA3
# [8] = test system: T4, RSK2(Kin.Dom.2-C-terminal)
# T4 construct: gene RPS6KA3
# 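Further: KINOMEscan scanMAX binding as percent activity remaining versus control; lower means stronger binding.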
SMILES,Percent Control (ROCK2),Percent Control (ROS1),Percent Control [1],Percent Control [2],Percent Control [3],Percent Control [4],Percent Control [5],Percent Control [6],Percent Control [7],Percent Control [8]
COc1cc2ncn(-c3cc(O[C@H](C)c4ccccc4Cl)c(C(N)=O)s3)c2cc1OC [GSK237701A],83%,92%,92%,68%,100%,72%,96%,87%,50%,77%
COc1cc(C=NNc2ncnc3c2cnn3-c2ccccc2)ccc1O [GW513184X],88%,99%,100%,82%,100%,85%,100%,100%,88%,71%
CCS(=O)(=O)c1ccc(OC)c(Nc2ncc(-c3cccc(OC)c3)o2)c1 [GW580509X],88%,92%,100%,100%,100%,100%,100%,100%,100%,100%
Cl.O=C(Nc1ccc(Oc2ccc3[nH]c(NC(=O)c4ccco4)nc3c2)cc1)Nc1cc(C(F)(F)F)ccc1F [GW683134A],57%,61%,100%,82%,95%,75%,100%,100%,100%,100%
CN(C)CCNC(=O)Nc1ccc(N(C)c2ccnc(Nc3ccc(CS(C)(=O)=O)cc3)n2)cc1.Cl [GW830900A],9.1%,61%,100%,88%,100%,100%,100%,84%,73%,82%
Cl.O=S1CCN(Cc2ccc(-c3ccc4ncnc(Nc5ccc(OCc6ccccc6)c(F)c5)c4c3)o2)CC1 [GW576924A],94%,100%,100%,100%,100%,100%,100%,100%,100%,100%
COc1ccc(COc2ccc(Cc3cnc(N)nc3N)cc2OC)cc1 [GW632580X],95%,82%,100%,77%,97%,87%,100%,100%,100%,100%
CN1CCN(C(=O)c2ccc(NC(=O)Nc3ccc(N(C)c4ccnc(Nc5ccc(CS(C)(=O)=O)cc5)n4)cc3)cc2)CC1.Cl [GW830263A],1.5%,57%,82%,74%,100%,87%,100%,93%,57%,86%
COc1ccc2cc(-c3c(-c4ccncc4)nc(-c4ccc(S(C)(=O)=O)cc4C)n3C)ccc2c1 [SB-633825],80%,69%,100%,91%,95%,51%,82%,97%,62%,70%
CCn1c(-c2nonc2N)nc2c(C#CC(C)(C)O)nc(OCCNC)cc21.Cl [GSK949675],78%,100%,100%,5.9%,91%,34%,100%,100%,97%,72%
COc1ccc2c(-c3ccnc(Nc4cccc(OC(F)(F)F)c4)n3)cnn2n1 [GW810372X],100%,96%,100%,100%,100%,87%,100%,100%,95%,90%
NS(=O)(=O)c1ccc(N/N=C2\C(=O)Nc3ccc(-c4cnco4)cc32)cc1 [GW276655],2.5%,96%,65%,94%,97%,39%,100%,100%,79%,79%
CC(C)COC(=O)c1ccc2c(c1)/C(=C/Nc1ccc(S(N)(=O)=O)cc1)C(=O)N2 [GW416981X],21%,100%,100%,67%,100%,66%,100%,100%,36%,97%
COc1ccccc1-c1cc(/C=C2\C(=O)Nc3ncc(Br)cc32)cc(Br)c1O [GW442130X],82%,95%,100%,68%,76%,46%,100%,58%,100%,79%
C/C(Nc1ccc(S(N)(=O)=O)cc1)=C1/C(=O)Nc2ccccc21 [GW335962X],69%,76%,96%,85%,100%,100%,100%,92%,52%,89%
NS(=O)(=O)c1ccc(N/N=C2\C(=O)Nc3ccc(C(=O)NCc4ccncc4)cc32)cc1 [GW300657X],56%,100%,87%,42%,100%,19%,94%,83%,79%,87%
Cl.c1ccc(Cc2nc3ccc(Nc4ncnc5ccccc45)cc3[nH]2)cc1 [GR269666A],98%,76%,100%,100%,100%,100%,100%,100%,100%,97%
O=C1Nc2ccc(C(=O)c3ccco3)cc2C1=Cc1cc(Cl)c(O)c(Cl)c1 [GW406108X],45%,100%,100%,49%,100%,67%,78%,16%,26%,85%
O=C(Nc1n[nH]c2nc(-c3ccc(O)cc3)c(Br)cc12)C1CC1 [SB-725317],98%,91%,100%,1.2%,100%,43%,100%,100%,65%,97%
COc1cc(C)c(N(C)C(=O)CN(C)C)cc1Nc1nc(Nc2cccc(F)c2C(N)=O)c2cc[nH]c2n1 [GSK2219385],100%,84%,92%,68%,100%,90%,56%,96%,21%,100%

SMILES,Percent Control (ROCK2),Percent Control (ROS1),Percent Control [1],Percent Control [2],Percent Control [3],Percent Control [4],Percent Control [5],Percent Control [6],Percent Control [7],Percent Control [8]
COc1cccc(-c2c[nH]c3c(N/N=C/c4ccncc4)ncnc23)c1 [GW814408X],73%,100%,100%,62%,100%,100%,88%,77%,75%,100%
C[C@@H](Oc1cc(-n2cnc3ccc(OC4CCN(C)CC4)cc32)sc1C(N)=O)c1ccccc1Cl [GSK579289A],83%,100%,100%,3.2%,100%,38%,71%,86%,23%,98%
Cc1cc(O)cc(C)c1/C=C/c1cncc(C(N)=O)c1 [GW435821X],100%,86%,100%,98%,100%,100%,100%,100%,100%,96%
CC1=C(C(=O)Nc2ccc3[nH]ncc3c2)C(c2ccc3ccccc3c2)CC(=O)N1 (stereo not shown) [GSK270822A],0%,81%,100%,91%,100%,64%,91%,99%,72%,75%
COc1cccc(-n2ncc3c(N/N=C/c4ccncc4)ncnc32)c1 [GW784752X],84%,100%,100%,70%,100%,100%,94%,100%,100%,86%
COc1ccc2[nH]c3c4[nH]c5ccc(OC)cc5c4c4c(c3c2c1)C(=O)NC4=O [GW296115X],73%,24%,71%,25%,53%,66%,49%,100%,21%,95%
CC1=C(C(=O)Nc2ccc3[nH]ncc3c2)C(c2ccc(Cl)c(Cl)c2)CC(=O)N1 (stereo not shown) [GSK299115A],0.1%,98%,100%,82%,100%,60%,100%,81%,75%,89%
NS(=O)(=O)c1ccc(N/N=C2\C(=O)Nc3ccc(C(=O)NCCc4c[nH]cn4)cc32)cc1 [GW300660X],40%,100%,100%,80%,100%,100%,100%,100%,54%,100%
CCS(=O)(=O)c1ccc(OC)c(Nc2ncc(-c3cccc(F)c3)o2)c1 [GW621970X],100%,90%,100%,94%,100%,100%,100%,100%,100%,83%
Nc1ncnc2occ(-c3ccc(NC(=O)Nc4cc(C(F)(F)F)ccc4F)cc3)c12 [GW770249X],27%,56%,100%,92%,55%,100%,100%,100%,89%,98%
COc1cc2ncnc(Nc3ccc4c(cnn4Cc4ccccc4)c3)c2cc1OC.Cl [GW282449A],100%,89%,42%,93%,84%,100%,100%,100%,100%,99%
COc1cc(N2CCN(C(C)C)CC2)ccc1Nc1nc(Nc2ccc(F)cc2C(=O)NC[C@@H](O)CO)c2cc[nH]c2n1 [GSK1392956A],100%,52%,100%,33%,100%,47%,27%,78%,5.7%,100%
Cl.O=C(Nc1ccc(Oc2ccc3[nH]c(NC(=O)c4ccccc4)nc3c2)cc1)Nc1cc(C(F)(F)F)ccc1F [GW709042A],85%,67%,100%,77%,100%,88%,100%,100%,100%,90%
NS(=O)(=O)c1ccc(Nc2ncc(-c3ccccc3)o2)cc1 [GW572399X],91%,100%,100%,89%,100%,100%,100%,100%,98%,98%
CN(C)c1cc2c(Nc3ccc4c(cnn4Cc4ccccc4)c3)ncnc2cn1 [GW282974X],96%,100%,93%,89%,100%,92%,97%,100%,95%,100%
COC(=O)Nc1nc2ccc(Oc3ccc(NC(=O)Nc4cc(C(F)(F)F)ccc4F)cc3)cc2s1.Cl [GW693917A],86%,95%,100%,80%,100%,100%,99%,94%,98%,86%
NS(=O)(=O)c1ccc(N/N=C2\C(=O)Nc3ccc(Cl)cc32)cc1 [GW280670X],89%,79%,100%,97%,100%,100%,100%,100%,100%,83%
CCc1ccc(Oc2nccc(-c3c(-c4ccc(F)cc4)ncn3C3CCNCC3)n2)cc1 [SB-242719],90%,61%,100%,73%,98%,87%,99%,77%,97%,94%
Cl.O=C(O[C@H]1CN[C@H](C#Cc2cc3ncnc(Nc4ccc5c(cnn5Cc5ccccc5)c4)c3s2)C1)N1CCOCC1 [GSK200398A],84%,73%,97%,88%,100%,100%,96%,97%,95%,93%
COc1cc(/C=N/Nc2ncnc3[nH]ncc23)ccc1O [GW578748X],33%,96%,100%,5.5%,100%,91%,100%,100%,72%,93%
